# Among all 16,000 compounds or so, about 5,800 (36%) were called active. Inconclusive results (about 23%) are left out. Calls come from the whole dose curve; as a rule, active = well fitted curve in the direction sought with a large enough effect; inconclusive = small, poorly fitted or top-dose-only effect, or effect the other way; inactive = no such curve, though single readings can be large or run the other way. The list shows a part of the results.
# Target: Cytochrome P450 2C19 (Homo sapiens) (UniProt P33261)
# Sequence (P33261 whole entry, looked up): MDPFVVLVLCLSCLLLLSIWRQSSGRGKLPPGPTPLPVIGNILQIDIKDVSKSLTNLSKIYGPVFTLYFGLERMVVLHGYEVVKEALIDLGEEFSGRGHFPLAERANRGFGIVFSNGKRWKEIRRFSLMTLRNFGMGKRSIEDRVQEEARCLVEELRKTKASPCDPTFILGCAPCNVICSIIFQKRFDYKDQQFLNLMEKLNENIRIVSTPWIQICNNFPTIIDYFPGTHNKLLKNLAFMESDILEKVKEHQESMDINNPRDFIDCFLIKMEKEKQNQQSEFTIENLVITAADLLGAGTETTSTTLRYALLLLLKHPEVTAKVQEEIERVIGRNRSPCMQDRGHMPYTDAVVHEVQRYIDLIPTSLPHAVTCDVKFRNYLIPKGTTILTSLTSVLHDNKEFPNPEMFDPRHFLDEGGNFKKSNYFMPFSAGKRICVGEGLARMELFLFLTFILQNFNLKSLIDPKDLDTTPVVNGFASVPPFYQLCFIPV
# Assay: Cytochrome panel assay with activity outcomes
# Settings: recombinant CYP, pro-luciferin dealkylation, luminescence, p450-cyp2c19; series mostly up to 57.1 µM
# % is set by controls: 0 for no effect and ±100 for the full control effect.
SMILES,AC50,"activity, negative = inhibition"
N[C@@H](C(=O)O)c1ccc(C(=O)O)cc1,inactive,
O=S(Cc1ccccc1)CC(O)(c1ccccc1)c1ccccc1 (stereo not given),5.01 µM (active),
FC(F)(F)c1ccccc1-c1cncnc1NCc1cccnc1,2.51 µM (active),
CCOC(=O)C1=C(c2ccccc2)N=c2s/c(=C\c3cccc(O)c3)c(=O)n2C1c1cccs1 (stereo not given),10 µM (active),
Fc1cccc(F)c1C(Nc1nncs1)Nc1nncs1,,7.56% [at 11.4 µM] (inactive)
Cn1cc([N+](=O)[O-])c(C(=O)Nc2cc(Oc3cccnc3)cc([N+](=O)[O-])c2)n1,7.94 µM (active),
Nc1ccc(C(=O)C[C@H](N)C(=O)O)cc1O,,-13.9% [at 11.4 µM] (inactive)
Cc1noc(C)c1C(=O)N1CCC[C@@]2(CCN(c3ncccn3)C2)C1,inactive,
COc1ccc(/C=C(\C#N)C(=O)NCC2CCCO2)cc1OC (stereo not given),inactive,
CCn1nccc1C(=O)Nc1nc2ccccc2n1CCN1CCCCC1,inactive,
Cc1nc2cncnc2n(C2CC2)c1=O,3.98 µM (active),
O=C(NNC(=O)c1cc2cc3ccccc3nc2s1)c1cccc(C(F)(F)F)c1,inactive,
CC(C)n1nnnc1SCC(=O)NCCc1ccccc1,7.94 µM (active),
CS(=O)(=O)Nc1ccc(S(=O)(=O)N2CCOCC2)cc1,inactive,
CCOC(=O)[C@@]12C[C@@H]1/C(=N/O)c1ccccc1O2,inactive,
O=C(Nc1ccc(F)cc1)c1cc(S(=O)(=O)N2CCCCC2)cs1,22.4 µM (active),
CCOC(=O)C1=C(C)NC2(O)c3ccccc3C(=O)C12O (stereo not given),inactive,
Cc1cc(NC(=O)c2nn(C)c(C)c2[N+](=O)[O-])no1,inactive,
CS(=O)(=O)N1CCC2(CCN(C(=O)Nc3cccc(C#N)c3)CC2)CC1,inactive,
CC(C)(C)c1ccc(NS(=O)(=O)c2ccc(N)cc2)cc1,0.398 µM (active),
CCN(CC)Cc1c(O)ccc2c(=O)c(Oc3ccccc3OC)coc12,inactive,
Cc1ccc(CC(=O)N2CC(C)OC(C)C2)cc1 (stereo not given),8.91 µM (active),
COc1cc(NC(=O)c2ccccc2Cl)ccc1NC(=O)c1ccco1,8.91 µM (active),
C=CCNC(=O)c1ccccc1Cl,inactive,
Cc1cc(=O)oc2cc(O)ccc12,inactive,

SMILES,AC50,"activity, negative = inhibition"
CCOC(=O)c1c(NC(=O)CSc2nnnn2C)sc(C)c1C,10 µM (active),
CSc1nc(Oc2ccc(F)cc2)c2ccccc2n1,7.08 µM (active),
CC(C)(C)C(=O)Nc1ccnc(-c2cccnc2)n1,2.24 µM (active),
COc1ccc2[nH]cc(CCNc3ncncc3-c3ccccc3OC)c2c1,0.0794 µM (active),
CCN1CCN(CCCNC(=O)c2cc3cc4ccc(OC)cc4nc3o2)CC1,inactive,
CC(C)CO/N=C1/[C@H]2O[C@@H]2[C@@H](O)[C@H]2[C@H]1CCn1c(=O)n(-c3ccccc3)c(=O)n12,,15.7% [at 11.4 µM] (inactive)
Cc1ccc(C(=O)NC2CCCCCC2)cc1N1CCCC1=O,inactive,
CCN(C(=O)c1cnc(N2CCN(c3ncccn3)CC2)c2ccccc12)c1cccc(Cl)c1,0.251 µM (active),
O=C(SCc1cccc2ccccc12)c1ccc(Cl)cc1,1.58 µM (active),
C[N+](C)([O-])CCC=C1c2ccccc2CCc2ccccc21,0.398 µM (active),
CN(C)c1cc(-c2cccc(NS(C)(=O)=O)c2)ncn1,inactive,
CCC[C@H]1C[C@H](C(=O)N[C@H]([C@@H]2O[C@H](SC)[C@@H](O)[C@H](O)[C@@H]2O)[C@H](C)O)N(C)C1,inactive,
COC(=O)[C@@H]1O[C@@H](c2c(OC)c(OC)c(C)c(OC)c2OC)[C@H](C)[C@@H](O)[C@@H]1C,,-37.9% [at 11.4 µM] (inactive)
COc1ccccc1CNC(=O)CCCn1c(=O)c2ccccc2n(CC(=O)NC2CCCC2)c1=O,7.94 µM (active),
O=C(C1CCN(S(=O)(=O)c2cccc3nsnc23)CC1)N1CCn2c1nc1ccccc12,10 µM (active),
COC(=O)Nc1nc2ccc(C(=O)c3ccccc3)cc2[nH]1,inactive,
COc1ccccc1NC(=O)[C@H](COCc1ccccc1)NC(=O)OC(C)(C)C,3.55 µM (active),
CCc1ccc(C(=O)N2CCC(c3nc4ccccc4s3)CC2)cc1,14.1 µM (active),
C#CCCCO/N=C1/C[C@@H](O)[C@@H](O)[C@@H]2[C@@H]3C(=O)N(C4CCCCC4)C(=O)[C@H]3CC[C@H]12,,4.77% [at 11.4 µM] (inactive)
Cc1nc2sc(C#N)c(N)c2c2c1CCCC2,11.2 µM (active),
Cc1nn(Cc2c(F)c(F)c(F)c(F)c2F)c(C)c1NC(=O)c1c(-c2ccccc2)nn(-c2ccccc2)c1C,2.24 µM (active),
Cc1nc2cnc(N3CCN(C)CC3)nc2n(CCc2ccccc2)c1=O,5.01 µM (active),
CCCN(CCC)CCNC(=O)C1CCCN(S(=O)(=O)c2ccc3c(c2)oc(=O)n3C)C1 (stereo not given),inactive,
Cc1ccc(S(=O)(=O)N2CCN(S(C)(=O)=O)C2)cc1,11.2 µM (active),
COCc1nnc(NC(=O)c2ccc(S(=O)(=O)N3CCCCCC3)cc2)o1,inactive,

SMILES,AC50,"activity, negative = inhibition"
Nc1ncnc2c1nc(Sc1ccc(Cl)cc1)n2[C@@H]1O[C@H]2COP(=O)(O)O[C@@H]2[C@H]1O,inactive,
Nc1nc(N)nc(CC(=O)O)n1,,-6.24% [at 11.4 µM] (inactive)
O=C(c1cnccn1)N1CCC2(CC1)CN(c1cccc(-c3ccccc3)c1)C2,inactive,
COc1ccc(CNc2cc(-c3cccnc3)ncn2)c(OC)c1,inactive,
CC(=O)N1CCC[C@@]2(CCN(c3ccccc3)C2)C1,inactive,
O=C(N/N=C1/C[C@@H](O)[C@@H](O)[C@@H]2[C@@H]3C(=O)N(Cc4ccccc4)C(=O)[C@H]3CC[C@H]12)OCc1ccccc1,,0.945% [at 11.4 µM] (inactive)
CCCn1c(CC)nc([N+](=O)[O-])c1S(=O)(=O)c1ccccc1,14.1 µM (active),
COc1cc(/C=C/C(=O)Nc2cc(C(F)(F)F)ccc2Cl)cc(OC)c1OC,20 µM (active),
COc1ccc(C(=O)N/N=C(\C)Cn2nc([N+](=O)[O-])cc2C)cc1,inactive,
CN(C)CCCN1c2ccccc2Sc2cnccc21,,34.5% [at 11.4 µM] (inactive)
CN(C)c1ccnc(-c2cccc(NS(C)(=O)=O)c2)n1,inactive,
Oc1cc(O)cc(/C=C\c2ccc(O)c(O)c2)c1,inactive,
CCCCCCCOC1(c2ccccc2)OC(=O)c2ccccc21 (stereo not given),3.55 µM (active),
Oc1ccccc1C(Sc1nc2ccccc2s1)Sc1nc2ccccc2s1,3.16 µM (active),
Cc1ccccc1-c1nccc(NCc2cccs2)n1,3.98 µM (active),
O=C(Cc1ccc(Cl)cc1)NNC(=O)Nc1cccc2ccccc12,inactive,
COC(=O)c1nn(-c2ccccc2)c(-c2ccccc2)c1C(=O)c1ccccc1,8.91 µM (active),
COc1ccc(C(=O)N2CCC3(CCCN(CC(C)C)C3)CC2)cc1,inactive,
c1ccc(-c2nc(N3CCCCCC3)nc(-n3ccnc3)n2)cc1,2 µM (active),
C=CCn1c(SCc2ccccc2)nc2scc(-c3ccc(C)o3)c2c1=O,inactive,
C=CCn1cc(Cl)c(=O)n(CC=C)c1=O,inactive,
CCOc1ccc(N=C2NC(=O)C(CC(=O)O)S2)cc1 (stereo not given),inactive,
NS(=O)(=O)c1cccc2c1c([N+](=O)[O-])cc1nc(O)c(O)nc12,inactive,
COc1ccc(CNc2ccnc(-c3c(C)noc3C)n2)c(OC)c1,1.58 µM (active),
COC(=O)C1=C(C)NC(C)=C([N+](=O)[O-])[C@@H]1c1ccccc1C(F)(F)F,0.126 µM (active),

SMILES,AC50,"activity, negative = inhibition"
O=C(CNc1cccc(Cl)c1)c1ccc(Cl)cc1,2 µM (active),
COc1ccc2nc(N3C(=O)CC(Cc4ccc(Cl)cc4)C3=O)sc2c1 (stereo not given),3.55 µM (active),
COc1ccc(C(O)P(=O)(OC(C)C)OC(C)C)cc1OC (stereo not given),3.55 µM (active),
Nc1ncnc2c1ncn2C[C@@H](O)C(=O)O,,-17.6% [at 11.4 µM] (inactive)
CSc1nncc(/C(C)=N\Nc2ccccc2)n1,5.01 µM (active),
CN(C)c1ncc2ncc(=O)n(Cc3cccs3)c2n1,10 µM (active),
COc1ccc(-c2cc(C(F)(F)F)nc(NC3CCCC3)n2)cc1OC,22.4 µM (active),
CCN(CC)CCNC(=O)c1cc(Br)c(N)cc1OC,inactive,
COc1cccc(Nc2ncc3nc(-c4cc(F)cc(F)c4)c(=O)n(CCC#N)c3n2)c1,inactive,
Cc1noc(C)c1-c1ccc2ncnc(N3CCOCC3)c2c1,inactive,
CC(C)(C)CC(C)(C)c1ccc(OCOCCOCCO)c(Cc2cc(C(C)(C)CC(C)(C)C)cc(Cc3cc(C(C)(C)CC(C)(C)C)ccc3OCOCCOCCO)c2OCOCCOCCO)c1,inactive,
CCOC(=O)C1(S(=O)(=O)c2ccccc2)CCN(Cc2ccccc2)CC1,2.51 µM (active),
COc1ccc(O[C@H]2C=C[C@@H](c3ccccc3)O[C@H]2COC(=O)CC/C(C)=N\O[C@@H](C)CN2CCCc3nc(C)c(C)cc32)cc1,3.16 µM (active),
C[C@@H]1C[C@H](OC(=O)c2ccccc2O)CC(C)(C)C1,10 µM (active),
C=CCN=C(NC#N)SCc1ccccc1,14.1 µM (active),
Cc1cccc(-n2cccc2)c1C#N,17.8 µM (active),
Clc1ccc(Cn2c(-c3cccnc3Cl)nc3ccccc32)c(Cl)c1,0.891 µM (active),
Cc1nn2c(C)nc3sc4c(c3c2nc1=O)CC(C)(C)OC4,inactive,
Oc1c(Br)cc(Br)cc1CN(Cc1cc(Br)cc(Br)c1O)C1CCCCC1,0.316 µM (active),
COc1ccc(/C=N/NC(=O)c2ccccc2)cc1CN1CCN(c2ccc(F)cc2)CC1,17.8 µM (active),
COc1cccc(-c2csc(N3CCN(C(=S)Nc4ccccc4)CC3)n2)c1,1.78 µM (active),
O=C(Nc1ccc2nc(-c3ccc(Br)o3)[nH]c2c1)c1ccco1,22.4 µM (active),
CC1=NN(c2ccccc2)C(=O)/C1=C\N1CC(C)OC(C)C1 (stereo not given),inactive,
COc1ccccc1CNc1ncnc2ccc(-c3ccccc3C#N)cc12,7.94 µM (active),
C=CC[C@H](N)C(=O)O,inactive,

# Source: PubChem BioAssay AID1851 (National Center for Advancing Translational Sciences (NCATS), 2009)
